Drawing on PubChem BioAssay AID1307 (SRMLSC, 2008), this text covers max inhibition for 76 compounds.

Screen size: about 1,200 compounds; fewer than 10 were called active. Not all results are given here. Entries with a potency or affinity are not part of this list. Unmarked numbers belong to inactive results.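 The calls were made as follows: active = inhibition reaching a set limit at one or more tested concentrations; inactive = inhibition under that limit at every dose.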

The nature of the test: yeast RAM network inhibitors, dose response, S. cerevisiae (AID 1307).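 Also: 0% = DMSO vehicle wells and 100% = 10 µM 1-NA-PP1 control; higher inhibition means more yeast growth since RAM block rescues cells from 5-FOA.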 The note with it: S. cerevisiae RAM network URA3 reporter, 5-FOA growth OD615, hits give high values, yeast express analog-sensitive mutant Cbk1 kinase; at 100 µM unless noted.
`COc1ccc(C(=O)COC(=O)C(CCSC)NS(=O)(=O)c2ccc(Cl)cc2)cc1` (stereo unspecified): the max inhibition is 2.78% [at 25 µM].
As for `COCCn1c(=NC(=O)c2sc3ccccc3c2Cl)sc2cc(S(N)(=O)=O)ccc21`, the max inhibition is 4.98% [at 50 µM].
In the case of `CCOc1ccc(/C=C2/SC(=S)N(C(C(=O)O)c3ccccc3)C2=O)cc1OCC` (stereo unspecified), the max inhibition is 3.65%.
On to `Cc1ccc(-n2c(SCC(=O)N3CCCc4ccccc43)nnc2-c2cccnc2)c(C)c1`, for which the max inhibition was 3.12% [at 50 µM].
Consider `O=C(O)c1cc(Sc2ccc(Br)cc2)nc2ccccc12`, for which the max inhibition is 4.44% [at 50 µM].
Then `CCCCc1ccc(N=N/C(C(=O)Nc2ccccc2OC)=C(/C)O)cc1`, with 4.87% [at 50 µM].
The value for `O=C(COC(=O)CCN1C(=O)/C(=C\C=C\c2ccccc2)SC1=S)Nc1ccc(Br)cc1` was 9.41%; that for `O=C(Nc1ccn(Cc2cccc3ccccc23)n1)c1cccnc1` was 3.63%; that for `CCN(CC)S(=O)(=O)c1cccc(-c2nnc(SCCCC(=O)c3ccccc3)o2)c1` was 3.65%.
`O/N=C/c1cc(Br)ccc1OCc1cccc(F)c1`: the max inhibition was 1.58% [at 0.196 µM].
As to `COC(=O)c1scc(C)c1N/N=C(\C)c1ccc(F)cc1F`, the max inhibition is 8.43%.
The value for `CCCc1nn(C)c(C(=O)Nc2ccc(C(C)(C)C)cc2)c1Cl` was 3.4%; that for `CCCCOn1c(C)c(C(=O)OCC)c2c3no[n+]([O-])c3ccc21` was 2.31%.
The value for `O=C(NCc1ccc2c(c1)OCO2)c1cc(-c2ccccn2)nc2ccccc12` was 4.19% [at 3.125 µM].
As to `CC(C)(CNC(=S)NCCc1ccccc1)CNC(=S)NCCc1ccccc1`, the max inhibition is 4.96%.
Then `CCOC(=O)C(C)Sc1cc(CS(=O)(=O)c2ccccc2)nc(-c2ccccc2)n1` (stereo unspecified), with 5.53%; and `CCN(CC)S(=O)(=O)c1cc(NS(=O)(=O)c2c(Cl)cccc2Cl)ccc1C`, with 3.03% [at 50 µM]; and `Cc1ccccc1-c1nnn(CC(=O)Nc2ccc3c(c2)OCCO3)n1`, with 4.6%.
Consider `O=C(O)CCN1C(=O)/C(=C/c2cn(-c3ccccc3)nc2-c2cccs2)SC1=S`, for which the max inhibition is 5.53%.
For `COc1ccc(C(=O)/C=C/c2ccc(OC)c(COc3ccc(F)cc3)c2)cc1`, the max inhibition is 5.41%.
For the compound `CC(CCc1ccccc1)NC(=O)CNC(=S)N(Cc1cccs1)C1CCCC1` (stereo unspecified), the max inhibition was 3.28%.
Regarding `COc1ccc(-c2ccc(-c3noc(-c4cccc(OC)c4)n3)c(OC)n2)cc1`, the max inhibition was 4.12%.
With `CC1(C)CC(C(CCN(Cc2ccccc2)C(=O)c2ccco2)c2ccc(F)cc2)CCO1` (stereo unspecified), the max inhibition is 4.56% [at 50 µM].
Consider `C=C(C)COc1ccc(-c2[nH]ncc2Oc2ccccc2OCC)c(O)c1`, for which the max inhibition was 3.4%.
Take `CCOC(=O)c1sc(-c2ccccc2)cc1NC(=O)c1ccc(S(=O)(=O)N(CCOC)CCOC)cc1`: the max inhibition was 1.69% [at 12.5 µM].
With `O=C1Nc2ccccc2/C1=N\N=C\C1=C(N2CCOCC2)C(=C\c2ccccc2)/CC1`, the max inhibition was 19.6%.
`O=S(=O)(Nc1nc2ccccc2nc1Nc1ccc2c(c1)OCCO2)c1cccs1`: the max inhibition was 5.19%.
As for `Cc1cc(C)c(C)c(S(=O)(=O)N2CCC(C(=O)OCC(=O)N3c4ccccc4NC(=O)C3(C)C)CC2)c1C`, the max inhibition was 4.49%.
`CCOC(=O)c1ccc(NC(=O)Nc2ccc3c4c(cccc24)C(=O)N3CC)cc1`: the max inhibition is 3.19%.
Take `CC(C)c1ccc(CNc2cc(N3CCCC3)ccc2[N+](=O)[O-])cc1`: the max inhibition is 5.27%.
The value for `CCCCc1ccc(-c2csc(/C(C#N)=C\c3ccc(C)o3)n2)cc1` was 5.43%; that for `O=C(CN(Cc1cccs1)C(=O)CSc1nnc(COc2ccccc2)o1)NC1CCCC1` was 3.76%; that for `COc1ccc(/C=C2\SC(=O)N(CCC(=O)Nc3ccccc3)C2=O)cc1OC` was 3.41%.
Regarding `Cc1cc2c(C)ccc(C)c2nc1SCC(=O)c1cccs1`, the max inhibition is 5.59% [at 25 µM].
For `COc1ccc(O[C@H]2C=C[C@@H](c3ccccc3)O[C@@H]2CO/N=C(\C)CCC(=O)OC[C@H]2O[C@H](c3ccccc3)C=C[C@@H]2Oc2ccc(OC)cc2)cc1`, the max inhibition is 6.56%.
As to `Cc1ccc(S(=O)(=O)N2CCC(=O)N(C(COCc3cccc(C(F)(F)F)c3)C(C)C)CC2)cc1` (stereo unspecified), the max inhibition was 2.65% [at 0.782 µM].
Then `CCOC(=O)c1c(NC(=O)CSc2nnc(-c3ccco3)o2)sc(C)c1C`, with 4.63% [at 0.391 µM]; and `CCOC(=O)c1cc(C(C)C)sc1NC(=O)COC(=O)CCS(=O)(=O)c1ccccc1`, with 3.24% [at 50 µM].
Then `Cc1c(N=Nc2ccc(N(C)C)cc2)c(=O)n(-c2ccccc2)n1C`, with 20.4%.
`COc1ccc(N(CC(=O)NCCSCc2ccco2)S(=O)(=O)c2ccc(C)cc2)cc1`: the max inhibition is 4.74% [at 50 µM].
The value for `Cc1ccc(N=C(NOCc2ccc(Cl)cc2Cl)c2nonc2N)c(C)c1` was 5.27%; that for `CCOC(=O)c1sc(NC(=O)CSc2nnc(-c3ccc(OC)cc3)n2CCOC)nc1C` was 1.33% [at 0.782 µM].
Take `CCC(=O)NC(=S)Nc1ccc(NC(=S)NC(=O)c2ccccc2)cc1`: the max inhibition was 5.34% [at 50 µM].
Then `O=C(CSc1nnc(-c2ccccc2Br)o1)N1CCc2ccccc2C1`, with 2.54%; and `N#Cc1ccsc1NC(=O)COC(=O)CCCSc1nc2ccccc2s1`, with 2.77% [at 50 µM]; and `O=C(/C=C/c1cccc([N+](=O)[O-])c1)NCCSCc1ccccc1Cl`, with 1.79% [at 6.25 µM].
Take `Clc1ccc(CSc2nnc(/C=C/c3ccccc3)o2)cc1`: the max inhibition was 2.78% [at 25 µM].
The value for `CCSc1ccc(-c2nn(-c3ccccc3)cc2/C=C(/C#N)C(=O)NCCCOC)cc1` was 13%; that for `CCOC(=O)c1c(-c2cccs2)csc1NC(=O)COC(=O)c1c(C)noc1C` was 4.68%; that for `Cc1ccc(NC2=Nc3ccccc3N3C2=Nc2c(c(C)nn2-c2ccccc2)C3c2ccc(O)c(O)c2)cc1` (stereo unspecified) was 6.97%.
The value for `COc1ccc(C(=O)CSc2nc(C(C)(C)C)nc3ccccc23)cc1` was 2.25% [at 1.563 µM]; that for `Cc1[nH]c2ccccc2c1/C=C/c1nc2ccccc2c(=O)n1-c1ccc([N+](=O)[O-])cc1` was 6.44%.
With `N#Cc1nc(COc2ccccc2)oc1N1CCN(c2cccc(Cl)c2)CC1`, the max inhibition was 3.36% [at 50 µM].
As for `O=C(COC(=O)c1ccc(-c2ccccc2)cc1)Nc1ccccc1-c1ccccc1`, the max inhibition was 4.8% [at 50 µM].
`CC(C)(C)OC(=O)NCCCCCNC(=O)c1[nH]cnc1C(=O)N[C@@H](Cc1ccccc1)C(=O)OCc1ccccc1`: the max inhibition is 6.61%.
The value for `CCOc1ccc(NS(=O)(=O)c2ccc(NC(=S)NC(=O)CC(C)C)cc2)cc1` was 3.65% [at 0.196 µM]; that for `COc1cc(CC(NC(C)=O)C(=O)NC2CCN(c3c(Cc4ccccc4)c(C)nc4ncnn34)CC2)cc(OC)c1` (stereo unspecified) was 3.02% [at 25 µM]; that for `O=C(/C=C/c1ccccc1)N1CCN(c2cccc(Cl)n2)CC1` was 6.02%.
On to `CCOC(=O)c1c(C)[nH]c(C(=O)C(C)Sc2ccc(Cl)cc2)c1C` (stereo unspecified), for which the max inhibition was 2.41% [at 12.5 µM].
For `O=C(CSCc1ccc(Cl)cc1)Nc1cccc(C(=O)Nc2ccccc2C(=O)O)c1`, the max inhibition was 1.32% [at 0.196 µM].
Take `CCOc1ccc(NC(=O)CSc2nnc(-c3ccccc3Cl)n2Cc2ccco2)cc1`: the max inhibition is 1.32% [at 0.782 µM].
Then `C=CCN1C(=O)C(Cc2ccc(C)cc2)S/C1=N/N=C/c1ccco1` (stereo unspecified), with 6.91%; and `CC(=O)c1cc(C(=O)c2ccccc2)sc1Nc1ccccc1`, with 6.93%.
Consider `CCOC(=O)c1c(-c2cccc([N+](=O)[O-])c2)csc1NC(=O)CCCOc1ccccc1OC`, for which the max inhibition is 2.67% [at 50 µM].
As for `COc1ccc(CN(CCC(c2ccccc2)c2ccco2)C(=O)c2ccco2)cc1` (stereo unspecified), the max inhibition was 4.81% [at 6.25 µM].
Turning to `COc1ccccc1NC(=O)C(Sc1ccccc1)c1ccccc1` (stereo unspecified), the max inhibition is 2.18% [at 50 µM].
Then `CCOC(=O)/C(=C/c1ccc(N2CCC(c3ccccc3)=N2)cc1)C(C)=O`, with 3.75%; and `O=C(COC(=O)C1(c2ccccc2F)CCCC1)Nc1ncc(C(F)(F)F)cc1Cl`, with 2.79% [at 0.196 µM]; and `CCOC(=O)c1cnc(SC)nc1Oc1cccc(NC(=O)c2ccc(C)cc2)c1`, with 5.83% [at 50 µM].
As to `CCCC(CCC)=NNc1ccc(S(=O)(=O)Nc2ccccc2OC)cc1[N+](=O)[O-]`, the max inhibition is 3.78% [at 0.391 µM].
Turning to `Cc1cccc(COCC(Cc2ccccc2)N2CCN(C(=O)c3ccc(C(F)(F)F)cc3)CCC2=O)c1` (stereo unspecified), the max inhibition was 3.28% [at 0.782 µM].
As for `Cc1ccc(NC(=O)COC(=O)CCC(=O)c2ccc(C(C)(C)C)cc2)c([N+](=O)[O-])c1`, the max inhibition was 2.67% [at 0.196 µM].
Take `CCOC(=O)c1sc(NC(=O)CCCn2nc([N+](=O)[O-])cc2C)c(C(=O)OCC)c1C`: the max inhibition was 4.45% [at 0.782 µM].
The value for `CCCCCCCCNC(=O)/C(C#N)=C/c1ccc(SC)cc1` was 5.43%; that for `CCOC(=O)C(C)(C)N(Cc1cccc(C)c1)S(=O)(=O)c1cccc([N+](=O)[O-])c1` was 2.41% [at 50 µM]; that for `O=C(Nc1ccccc1-c1nnc(SCc2ccccc2)o1)c1ccccc1` was 4.39% [at 3.125 µM].
